Screening results deposited in PubChem by National Center for Advancing Translational Sciences (NCATS).
Compounds with a hit are over-represented: about 3.6% of the library has one in this group of screens.
HepG2 tox: kills HepG2 cells in TGF-b inhibitor counter-screen; HepG2 CAGA-GFP viability, ATP luminescence, 18 h; Potency, µM (top dose mostly 46.1 µM), without a hit: top-dose activity change, negative = cytotoxicity, hits mostly cytotoxic; hit rate 0.76% among 410,000
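HepG2 CAGA-GFP cells (1000/well, DMEM with 1% FBS) received compound, then TGF-beta at 500 pg/mL final, and were incubated 18 hours at 37 degrees C. Viability was read by CellTiter-Glo luminescence. Media-only wells were set as complete cell-killing and DMSO as no toxicity.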
Nrf2 ARE act: activators of Nrf2 (ARE) signaling; AREc32 ARE-luciferase reporter (MCF7-derived line), luminescence, 24 h; AID 624171; hit rate 0.31% among 410,000; Potency, µM (doses to about 46.1 µM), inactives show top-dose activation, most hits filed as activators; also: % of control where 0% means no effect; nearly all actives have a fitted effect of over 65% in size
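AREc32 cells carrying an ARE-driven firefly luciferase reporter were seeded at 1000 cells/well in OPTI-MEM with 5% FBS, then exposed to compound for 24 hr at 37 deg C. Luminescence was read with Steady-Glo after 30 min at RT.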
A549 tox: counter-screen for Nrf2 inhibitors: cytotoxicity in A549 cells | AID 504648 | Potency, µM (doses to about 46 µM), inactives show at the highest dose activity change, negative = cytotoxicity, hits mostly inhibitors | hit rate 0.16% among 390,000 | A549 ARE-Fluc cells, CellTiter-Fluor viability, 18-24 h; also: % is scaled to controls: 0 for no effect and ±100 for the full control effect
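A549 ARE_Fluc cells in 5% FBS OPTI-MEM were exposed to compounds in concentration-response for 18-24 h at 37 deg C. Viability was read by CellTiter-Fluor fluorescence (Ex 405/Em 525) after 30 min, before the luciferase read.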
Nrf2 inh: Nrf2 pathway inhibition | A549 ARE-Fluc reporter, luciferase luminescence, 18-24 h | hit rate 2.1% among 360,000 | Potency, µM (highest dose often 46 µM), for inactives: top-dose activity change, negative = inhibition, actives largely listed as inhibitors | AID 504444; also: % is scaled to controls: 0 for no effect and ±100 for the full control effect; nearly all actives have a fitted effect of over 60% in size
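Concentration-response testing used A549 ARE_Fluc cells at 5000 cells/well. Following an 18-24 h compound incubation, viability was read by fluorescence (Ex 405/Em 525) and luciferase output by luminescence.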
TGFb SMAD3 inh: TGF-b pathway inhibition | HepG2 CAGA-GFP TGF-b/SMAD3 reporter, GFP fluorescence, 18 h; TGF-beta stimulated, 500 pg/mL final | Potency, µM (highest dose often 46.1 µM), for inactives: top-dose activity, negative = inhibition, usual class: inhibitors | hit rate 1.2% among 410,000 | AID 588855; also: % is scaled to controls: 0 for no effect and ±100 for the full control effect; nearly all actives have a fitted effect of over 65% in size
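Using HEPG2 CAGA-GFP reporter cells at 1000 cells/well, we pinned test compounds, stimulated with recombinant TGF-beta (500 pg/mL final) and measured total well GFP after 18 h.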
Starred values were filed as active, the others as inactive; ? = inconclusive; / = not tested or not shown; ! = a repeat was not active; [ ] = dose if it differs, or a comment. Calls follow the shape of the dose curve; as a rule, active = well fitted curve in the direction sought with a large enough effect; inconclusive = small, poorly fitted or top-dose-only effect, or another doubt; inactive = no such curve, though single readings can be large; an effect the other way counts as inactive or inconclusive. Potency is read from the fitted curve at half-maximal effect.

SMILES | HepG2 tox | Nrf2 ARE act | A549 tox | Nrf2 inh | TGFb SMAD3 inh
Cc1ccc(OCCN2CCC2(C)C(=O)NCc2cccc3ccccc23)cc1 (stereo unspecified) | -13% | 0%[9.22 µM] | / | / | ?
S=C(NCCSCc1ccc(Cl)cc1)Nc1ccccc1 | -12% | 0% | 3% | -35% | ?
O=[N+]([O-])c1ccc(NN=Cc2cccc3ccccc23)nc1 | -1% | 2% | -10% | 2% | -1%
CS(=O)(=O)Nc1cccc(NC(=O)C2Cc3c(-c4cccc(F)c4)ccnc3O2)c1 (stereo unspecified) | -65% | 1% | / | / | -14%
O=C(COc1ccccc1)NCc1ccc(-n2cccc2)cc1 | 6% | 1% | 4% | 0% | -4%
COc1cc(/C=C2\SC(=O)N(c3ccc(O)cc3)C2=O)cc(OC)c1OC | -24% | 0% | 1% | -22% | -15%
CCCCC[C@H](O)/C=C/C1C(=O)C=C[C@H]1C/C=C\CCCC(=O)OC (stereo partly specified) | -76% | -3% | -2% | 7% | 22µM*
O=C(Nc1ccccc1Cl)c1cc2ccccc2o/c1=N\O | 11% | 1.3µM* | -5% | ? | 8%
CCOC(=O)c1cnc2ccc(OC)cc2c1NCCc1ccccc1 | -73% | -1% | ? | 23µM* | /
CC1Cc2ccccc2N1C(=O)CSc1nnc2c(n1)[nH]c1ccccc12 (stereo unspecified) | 13% | 1% | -3% | ? | 28%
Cc1nc2ccc(S(=O)(=O)c3ccc4nc(C)[nH]c4c3)cc2[nH]1 | 0% | 0% | -4% | / | 0%
N#Cc1c(C(F)(F)F)cc(-c2cccs2)nc1SCc1ccc(Cl)nc1 | -9% | 28% | 7%[1.84 µM] | -28% | -4%
CN(C)CCCNC(=O)/C(=C\c1ccc(-c2ccc(Br)cc2)o1)NC(=O)c1ccccc1 | 11µM* | 3% | 26% | 7% | ?
CCOc1ccc(C(=O)Nc2ccc(-c3nc4cc(C(C)C)ccc4o3)cc2)cc1Cl | -25% | 4% | -4% | -27% | ?
Cc1ccc2onc(CC(=O)N3CCN(c4ccc(F)cc4)CC3)c2c1 | -13% | 0% | ? | 16µM* | -6%
COc1cccc(NS(=O)(=O)c2ccc3[nH]cc(C(=O)NCCC(C)C)c(=O)c3c2)c1 | -71% | 3% | -15% | 16µM* | ?
Cc1cccc(C)c1OCC(=O)Nc1nonc1-c1ccc(Br)cc1 | -41% | 5% | 12% | -7% | ?
COC(=O)c1c(NC(=O)/C=C/C(=O)O)sc(C)c1-c1ccc(C)cc1 | -32% | 20µM* | -26% | ? | -5%
COc1ccc(OC)c(CCNC(=O)c2cnn(-c3ccccc3)c2C2CCN(C(=O)OC(C)(C)C)CC2)c1 | -22% | -1% | -26% | ? | ?
CS(=O)(=O)c1ccc2nc(NC(=O)c3cccc(NS(=O)(=O)c4ccc(F)c(F)c4)c3)sc2c1 | -26% | 1% | -12% | ? | 18µM*
N#CC(=C1C=C(Br)C(=NO)C=C1Cl)c1ccc(Cl)cc1 | -24% | ? | / | / | -26%
COC(=O)C1C(=O)CC(C)(O)C(C(=O)OC)C1c1ccccc1F (stereo unspecified) | -3% | 0% | -1% | 13% | 0%
Cc1ccc(S(=O)(=O)Nc2nc(C)c(C)s2)cc1 | 3% | -2% | -2% | -7% | 4%
O=C(Nc1ccccc1C(=O)N/N=C/c1ccco1)c1ccc(F)cc1 | 13µM* | 2.8µM* | 8% | 3% | ?
COC(=O)C(O)(CC(=O)c1ccc(OC)cc1)C(F)(F)F (stereo unspecified) | -18% | -1% | -2% | ? | -14%
SMILES | HepG2 tox | Nrf2 ARE act | A549 tox | Nrf2 inh | TGFb SMAD3 inh
O=C(CSc1cccc[n+]1[O-])Nc1cc([N+](=O)[O-])ccc1Cl | 2% | 10µM* | 4% | 2% | -28%
c1cnc2c(c1)ccc1cccnc12 | -12% | 10% | ? | 5.8µM* | ?
CCCCCN1C(C)=CC(=C(C#N)C#N)C=C1C | -18% | 0% | -4% | -23% | 1%
O=C(NCCCO)NC(=S)c1cccc2ccccc12 | 0% | 0% | 1% | ? | -2%
COc1ccc(/C=N/Nc2cc(C)nc3c(C)cccc23)cc1 | 13µM* | -3% | -18% | 4% | ?
O=C(N/N=C/C(Cl)=C/c1ccccc1)c1ccncc1 | 3% | 22µM* | -7% | -5% | -1%
COc1ccc(S(=O)(=O)Nc2ccc3ccccc3c2)cc1C | -80% | 4% | -15% | 21µM* | ?
CCN1CCN(Cc2ccc(NC(=O)c3ccc(C)c(NC(=O)c4c[nH]c5cc(C(F)(F)F)ccc5c4=O)c3)cc2C(F)(F)F)CC1 | 16µM*! | 4% | ? | ? | 11µM*
O=C(Nc1ccccc1C(=O)O)c1ccc(NC(=O)C2CCCCC2)cc1 | 20% | 0% | -11% | -6% | 0%
Cc1cc(Br)cc(/C=N/NC(=O)c2ccc3c(c2)OCO3)c1O | 1.8µM* | -1% | -9% | ? | 5.6µM*
O=C1Nc2ccccc2Oc2cc([N+](=O)[O-])cc(Oc3ccccc3)c21 | -53% | 8% | 0% | ? | ?
Cc1[nH]n2c(=O)cc(-c3ccc(Cl)cc3)nc2c1-c1ccccc1 | -43% | 0% | -17% | 7.3µM* | 10µM*
COc1ccc(Cc2cc(NCc3ccccc3)c3ncn(C(C)C)c3c2)cc1 | 11µM* | -4% | -16% | -16% | ?
Cc1cc(C(=O)CCl)c(C)n1CCc1ccccc1 | 7.9µM* | ? | 1% | 1% | ?
O=C(C=Cc1ccccc1F)c1ccccc1 | -57% | 17% | / | / | 11µM*
CC1=C(C(=O)Nc2ccccc2C)C2(CCCCC2)C(C(N)=O)C(=S)N1 (stereo unspecified) | -1% | 0% | -5% | 13% | -16%
Cc1ccc(N(NC(=O)C(O)(c2ccccc2)c2ccccc2)C(=O)CCl)cc1 | 16µM* | -3% | -13% | ? | ?
COc1ccc(C(CCNCc2ccc(N(C)C)cc2)C(C)C)cc1 (stereo unspecified) | 10µM* | -2% | -25% | ? | ?
CN(CC(=O)Nc1c(Cl)cccc1Cl)C(=O)CNC(=O)c1ccco1 | -17% | 0% | 6% | 6% | -20%
CCC(=O)N1CCN(c2ccc(Cl)cc2NC(=O)c2ccc([N+](=O)[O-])o2)CC1 | -14% | 11µM* | -5% | -4% | ?
CCOC(=O)C(C)Sc1nnc(Cc2cc(=O)[nH]c(=O)[nH]2)n1-c1cccc(OC)c1 (stereo unspecified) | 2% | 0% | 11% | 0% | -9%
